16 compounds from PubChem BioAssay (NCATS) can be followed below.

Inconclusive results are not listed. A call without a number means that no potency is given here. The source made the active and inactive calls. The call rests on the fitted dose curve; in most records, active means well fitted inhibition curve with a large enough effect; inconclusive means small, poorly fitted or top-dose-only effect; inactive means flat fitted curve, though single readings scatter. Bridge positions count the residues as written; N and C are the ends. Square brackets hold non-standard residues; d marks the D form. Peptide text beside a SMILES is read from it. * marks the point of attachment. Ileψ(thiazoline)Cys = CC[C@H](C)[C@H](N)C1=N[C@H](C(=O)*)CS1; d(aIle) = CC[C@H](C)[C@@H](N)C(=O)O; dOrn = NCCC[C@@H](N)C(=O)O

One assay deals with CP266. Briefly: qHTS profiling for inhibitors of Plasmodium falciparum proliferation (AID 504749). Further: nearly all actives have a fitted effect of over 60% in size. As to conditions: P. falciparum in erythrocytes, SYBR Green DNA, 72 h; series mostly up to 12.8 µM. The method, boiled down: (§1)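 Three-day growth assay of blood-stage parasites in erythrocytes (0.3% parasitemia, 2.5% hematocrit) at 37 C, 5% CO2, quantified by SYBR Green DNA staining after overnight detergent lysis.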
On to `CN1CCO[C@H](c2ccccc2)c2ccccc2C1`, for which the Potency result was “inactive”.
Take `C[C@H](CCC(=O)O)[C@H]1CC[C@@H]2[C@@H]3[C@@H](O)C[C@H]4C[C@@H](O)CC[C@@]4(C)[C@H]3CC[C@@]21C`: the Potency entry is “inactive”.
As to `CN(C/C=C\c1ccccc1)Cc1cccc2ccccc12`, the Potency result was “inactive”.
With `CCN(CCCCOC(=O)c1ccc(OC)c(OC)c1)[C@@H](C)Cc1ccc(OC)cc1`, the Potency entry was “inactive”.
Same read-out and setting: in the case of `CCC(=O)OCC(=O)[C@@]1(OC(=O)CC)[C@H](C)C[C@@H]2[C@@H]3[C@H]([C@@H](O)C[C@@]21C)[C@]1(C)C=CC(=O)C=C1C[C@@H]3Cl` it was “inactive”; in that of `C[C@H](C(=O)O)c1cccc(Oc2ccccc2)c1`, “inactive”; in that of `CC1(C)[C@@H](OC(=O)CCC(=O)O)CC[C@@]2(C)[C@H]1CC[C@@]1(C)[C@H]2C(=O)C=C2[C@H]3C[C@](C)(C(=O)O)CC[C@]3(C)CC[C@@]21C`, “inactive”.
For the compound `CCOC(=O)O[C@@H](C)OC(=O)[C@@H]1N2C(=O)[C@@H](NC(=O)[C@@H](N)c3ccccc3)[C@H]2SC1(C)C`, the Potency entry is “inactive”.
As to `Cc1ccsc1/C=C\C1=NCCCN1C`, the Potency result was “inactive”.
Turning to `Cc1cccc(CN2CCN([C@@H](c3ccccc3)c3ccc(Cl)cc3)CC2)c1`, the Potency entry was “inactive”.
For `C#C[C@]1(O)CC[C@@H]2[C@H]3CCC4=CCCC[C@@H]4[C@@H]3CC[C@@]21C`, the Potency result was “inactive”.
Regarding `CC[C@H](C)[C@H](N)C1=N[C@H](C(=O)N[C@@H](CC(C)C)C(=O)N[C@@H](CCC(=O)O)C(=O)N[C@@H](C(=O)N[C@H]2CCCCNC(=O)[C@@H](CC(N)=O)NC(=O)[C@@H](CC(=O)O)NC(=O)[C@@H](Cc3cnc[nH]3)NC(=O)[C@@H](Cc3ccccc3)NC(=O)[C@@H]([C@@H](C)CC)NC(=O)[C@@H](CCCN)NC2=O)[C@@H](C)CC)CS1` ({Ileψ(thiazoline)Cys}-LE[d(aIle)]K[dOrn][d(aIle)][dF][dH][dD][dN]; lactam 4-C), the Potency entry is “inactive”.
The same measure, in the same setting: in the case of `O=C(O)COCCN1CCN([C@@H](c2ccccc2)c2ccc(Cl)cc2)CC1` it was “inactive”.
In the case of `CCN(CC)CCOC(=O)[C@@H](Cc1cccc2ccccc12)C[C@@H]1CCCO1`, the Potency result was “inactive”.
On the same count and under the same terms, the result for `C[C@@H](CNC1CCCCC1)OC(=O)c1ccccc1` reads “inactive”; that for `CC[C@H](CO)NCCN[C@@H](CC)CO`, “inactive”.

For the next assay, the system named is CP268. Described as above. As to conditions: P. falciparum in erythrocytes, SYBR Green DNA, 72 h; series mostly up to 12.8 µM. An outline of the steps:
as §1
`C[C@H](CCC(=O)O)[C@H]1CC[C@@H]2[C@@H]3[C@@H](O)C[C@H]4C[C@@H](O)CC[C@@]4(C)[C@H]3CC[C@@]21C`: the Potency result was “inactive”.
The same measure, in the same setting: in the case of `CN(C/C=C\c1ccccc1)Cc1cccc2ccccc12` it was “inactive”.
`CCN(CCCCOC(=O)c1ccc(OC)c(OC)c1)[C@@H](C)Cc1ccc(OC)cc1`: the Potency result is “inactive”.
In the case of `C[C@H](C(=O)O)c1cccc(Oc2ccccc2)c1`, the Potency result was “inactive”.
Still for that read-out and setting: the result for `CC1(C)[C@@H](OC(=O)CCC(=O)O)CC[C@@]2(C)[C@H]1CC[C@@]1(C)[C@H]2C(=O)C=C2[C@H]3C[C@](C)(C(=O)O)CC[C@]3(C)CC[C@@]21C` reads “inactive”; that for `CCOC(=O)O[C@@H](C)OC(=O)[C@@H]1N2C(=O)[C@@H](NC(=O)[C@@H](N)c3ccccc3)[C@H]2SC1(C)C`, “inactive”; that for `Cc1ccsc1/C=C\C1=NCCCN1C`, “inactive”.
The same measure, in the same setting: in the case of `Cc1cccc(CN2CCN([C@@H](c3ccccc3)c3ccc(Cl)cc3)CC2)c1` it was “inactive”.
The same measure, in the same setting: in the case of `C#C[C@]1(O)CC[C@@H]2[C@H]3CCC4=CCCC[C@@H]4[C@@H]3CC[C@@]21C` it was “inactive”; in that of `CC[C@H](C)[C@H](N)C1=N[C@H](C(=O)N[C@@H](CC(C)C)C(=O)N[C@@H](CCC(=O)O)C(=O)N[C@@H](C(=O)N[C@H]2CCCCNC(=O)[C@@H](CC(N)=O)NC(=O)[C@@H](CC(=O)O)NC(=O)[C@@H](Cc3cnc[nH]3)NC(=O)[C@@H](Cc3ccccc3)NC(=O)[C@@H]([C@@H](C)CC)NC(=O)[C@@H](CCCN)NC2=O)[C@@H](C)CC)CS1` ({Ileψ(thiazoline)Cys}-LE[d(aIle)]K[dOrn][d(aIle)][dF][dH][dD][dN]; lactam 4-C), “inactive”; in that of `O=C(O)COCCN1CCN([C@@H](c2ccccc2)c2ccc(Cl)cc2)CC1`, “inactive”.
For the compound `CCN(CC)CCOC(=O)[C@@H](Cc1cccc2ccccc12)C[C@@H]1CCCO1`, the Potency entry was “inactive”.
The same measure, in the same setting: the result for `CC[C@H](CO)NCCN[C@@H](CC)CO` reads “inactive”.

A further assay relates to CP269. Described as above. Conditions: P. falciparum in erythrocytes, SYBR Green DNA, 72 h; series mostly up to 12.8 µM. An outline of the steps:
as §1
As for `CN1CCO[C@H](c2ccccc2)c2ccccc2C1`, the Potency result was “inactive”.
In the case of `C[C@H](CCC(=O)O)[C@H]1CC[C@@H]2[C@@H]3[C@@H](O)C[C@H]4C[C@@H](O)CC[C@@]4(C)[C@H]3CC[C@@]21C`, the Potency result was “inactive”.
Take `CN(C/C=C\c1ccccc1)Cc1cccc2ccccc12`: the Potency entry is “inactive”.
With `C[C@H](C(=O)O)c1cccc(Oc2ccccc2)c1`, the Potency entry was “inactive”.
Same read-out and setting: the result for `CC1(C)[C@@H](OC(=O)CCC(=O)O)CC[C@@]2(C)[C@H]1CC[C@@]1(C)[C@H]2C(=O)C=C2[C@H]3C[C@](C)(C(=O)O)CC[C@]3(C)CC[C@@]21C` reads “inactive”; that for `CCOC(=O)O[C@@H](C)OC(=O)[C@@H]1N2C(=O)[C@@H](NC(=O)[C@@H](N)c3ccccc3)[C@H]2SC1(C)C`, “inactive”.
Consider `Cc1ccsc1/C=C\C1=NCCCN1C`, for which the Potency result was “inactive”.
In the case of `Cc1cccc(CN2CCN([C@@H](c3ccccc3)c3ccc(Cl)cc3)CC2)c1`, the Potency entry was “inactive”.
On the same count and under the same terms, the result for `C#C[C@]1(O)CC[C@@H]2[C@H]3CCC4=CCCC[C@@H]4[C@@H]3CC[C@@]21C` reads “inactive”; that for `CC[C@H](C)[C@H](N)C1=N[C@H](C(=O)N[C@@H](CC(C)C)C(=O)N[C@@H](CCC(=O)O)C(=O)N[C@@H](C(=O)N[C@H]2CCCCNC(=O)[C@@H](CC(N)=O)NC(=O)[C@@H](CC(=O)O)NC(=O)[C@@H](Cc3cnc[nH]3)NC(=O)[C@@H](Cc3ccccc3)NC(=O)[C@@H]([C@@H](C)CC)NC(=O)[C@@H](CCCN)NC2=O)[C@@H](C)CC)CS1` ({Ileψ(thiazoline)Cys}-LE[d(aIle)]K[dOrn][d(aIle)][dF][dH][dD][dN]; lactam 4-C), “inactive”.
With `O=C(O)COCCN1CCN([C@@H](c2ccccc2)c2ccc(Cl)cc2)CC1`, the Potency result is “inactive”.
The same measure, in the same setting: in the case of `CCN(CC)CCOC(=O)[C@@H](Cc1cccc2ccccc12)C[C@@H]1CCCO1` it was “inactive”.
On the same count and under the same terms, the result for `CC[C@H](CO)NCCN[C@@H](CC)CO` reads “inactive”.
